ALOX15 inhib: qHTS Assay for Inhibitors of 15-hLO (15-human lipoxygenase); actives 1.4% (n = 74,000); AID 887, 2007; Potency, µM (series often up to 57.1 µM), usual class: inhibitors; Polyunsaturated fatty acid lipoxygenase ALOX15 (Homo sapiens), P16050; purified 15hLO-1, xylenol orange hydroperoxide absorbance; note: nearly all actives have a fitted effect of over 55% in size
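Readout: Fe(III)-xylenol orange absorbance, 573-to-405 nm ratio as reaction progress. Enzyme 40 nM purified human 15hLO-1, substrate 50 uM arachidonic acid, 6 min RT after 15 min compound preincubation; Hepes pH 7.5 buffer with Triton X-100.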
Tau filament bind: qHTS Assay for Tau Filament Binding; Microtubule-associated protein tau (Homo sapiens), P10636; Potency, µM (highest dose often 57.1 µM); recombinant tau filaments, thioflavin S fluorescence, 15 h; filaments grown with octadecylsulfate alongside compound; AID 596, 2007; actives 2% (n = 71,000);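 note: actives lower thioflavin S fluorescence by blocking filaments or displacing dye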
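Tau 2 uM in ThS buffer dispensed; compound added; 60 uM ODS added (finals 1 uM tau, 30 uM ODS); 15 h 37 C; fluor ex450/em510.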
Hsp90 Hop PPI: qHTS Assay for Disrupters of an Hsp90 Co-Chaperone Interaction | AlphaScreen TPR2A-His6 binding biotin-Hsp90 C-terminal peptide | Hsp90 C-terminal peptide / TPR2A (Hop) interaction, human | actives 0.44% (n = 71,000) | AID 595, 2007 | Potency, µM (top dose mostly 57 µM); active = well fitted curve in either direction with a large enough effect; inconclusive = small, poorly fitted or top-dose-only effect, or another doubt
ERK AVP inh: qHTS Assay for Inhibitors of the ERK Signaling Pathway using a Homogeneous Screening Assay; HEK293-V1b, vasopressin-stimulated pERK AlphaScreen; Potency, µM (highest dose often 57.5 µM), most hits filed as inhibitors; actives 0.99% (n = 72,000); AID 995, 2007; note: nearly all actives have a fitted effect of over 55% in size
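Phosphorylated ERK1/2 detected via AlphaScreen bead proximity in lysates of V1b-expressing HEK293 cells given 25 nM vasopressin for 5 min after 30 min compound exposure (37 °C). AC50 from Hill equation; basal DMSO 0%, vasopressin 100%.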
PK Bst: Pyruvate Kinase | purified pyruvate kinase, luminescence ATP production; ribose 5-phosphate activator present at AC10 | Potency, µM | actives 1.2% (n = 51,000) | AID 361, 2006; in the data active = potency below about 11 µM; inconclusive = mostly about 12 µM to 25 µM;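 the screen sought inhibitors and activators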
FLuc inh: qHTS Assay for Inhibitors of Firefly Luciferase; Luciferin 4-monooxygenase (Photinus pyralis), P08659; purified firefly luciferase, luminescence, 8 min; Potency, µM (top dose mostly 57.1 µM), most hits filed as inhibitors; actives 2.2% (n = 72,000); note: nearly all actives have a fitted effect of over 40% in size
Target sequence (P08659 whole entry, looked up): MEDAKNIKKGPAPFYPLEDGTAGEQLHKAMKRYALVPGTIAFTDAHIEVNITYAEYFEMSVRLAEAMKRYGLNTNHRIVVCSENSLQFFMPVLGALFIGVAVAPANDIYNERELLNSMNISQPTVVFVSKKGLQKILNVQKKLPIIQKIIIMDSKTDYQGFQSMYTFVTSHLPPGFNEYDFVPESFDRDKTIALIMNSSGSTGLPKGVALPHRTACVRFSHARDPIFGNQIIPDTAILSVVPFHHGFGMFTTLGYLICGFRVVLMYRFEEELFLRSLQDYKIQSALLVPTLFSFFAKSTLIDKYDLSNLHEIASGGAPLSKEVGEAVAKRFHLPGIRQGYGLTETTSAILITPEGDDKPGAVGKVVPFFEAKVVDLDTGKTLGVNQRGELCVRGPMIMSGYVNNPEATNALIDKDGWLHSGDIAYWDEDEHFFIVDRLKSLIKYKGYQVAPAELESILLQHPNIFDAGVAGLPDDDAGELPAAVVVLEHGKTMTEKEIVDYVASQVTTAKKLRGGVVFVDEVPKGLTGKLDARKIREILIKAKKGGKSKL
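Luminescence read-out after 8 min at room temperature; enzyme reaction used luciferin plus 10 uM ATP (linear range) in imidazole buffer pH 7.2 with KCl, MgCl2, Tween 20 and BSA. Each sample was run as a titration.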
Numbers stand for hits; – = inactive; ? = inconclusive; · = no result given; [ ] = another dose, or the depositor's remark. The list is not random: actives were taken first. Their share in the collection is about 6.1%. Unless noted, calls come from the whole dose curve; as a rule, active = well fitted curve in the direction sought with a large enough effect; inconclusive = small, poorly fitted or top-dose-only effect, or another doubt; inactive = no such curve, though single readings can be large; an effect the other way counts as inactive or inconclusive.

SMILES	ALOX15 inhib	Tau filament bind	Hsp90 Hop PPI	ERK AVP inh	PK Bst	FLuc inh
CCOC(=O)CSc1cccc2cccnc12	–	–	16µM	–	–	–
Nc1ncnc2oc(-c3ccco3)c(-c3ccco3)c12	2.51µM	–	–	?	·	–
CCOC(=O)c1cc2occc2n1CCCN1C(=O)c2ccccc2C1=O	–	15.8µM	?	–	–	–
C=CCOCC1CN2C(CCC(C)C2c2ccc(Br)cc2)C(=O)O1 (stereo not given)	–[11.4 µM]	·	·	–[11.5 µM]	·	·
O=C(Nc1ccccc1)N1CCC2(CC1)CCN(C(=O)c1cnccn1)CC2	–	–	–	–	·	–[11.4 µM]
C=C(C)C(O)C(CC/C=C(\C)C(=O)OCC)OC (stereo not given)	–[11.4 µM]	·	·	–[11.5 µM]	·	·
COc1ccccc1CNc1ncncc1-c1ccc(C(=O)N(C)C)cc1	?	–	–	–	·	–[2.29 µM]
O=C1C2=C(Nc3cc([N+](=O)[O-])ccc3N2)O[C@@H]1c1ccc([C@H]2OC3=C(Nc4ccc([N+](=O)[O-])cc4N3)C2=O)cc1	?	?	–[11 µM]	–[11.5 µM]	·	–[11.4 µM]
C[C@H]1[C@H](C)CC[C@@]2(C(=O)O)CC[C@]3(C)C(=CC[C@H]4[C@@]5(C)C[C@@H](O)[C@H](O)[C@@](C)(CO)[C@@H]5CC[C@@]43C)[C@@H]12	·	–	–	·	·	–[11.4 µM]
COc1cc2c(C#N)c(N3CCCCC3)nc(N)c2c(N)n1	–	–	–	?	–	20µM
CCOc1cccc(C2c3c(oc4cc(C)c(C)cc4c3=O)C(=O)N2CCCN(C)C)c1 (stereo not given)	–	13µM	–	–	·	–
CCNc1ncc2nc(-c3ccc(F)cc3)c(=O)n(CCC#N)c2n1	?	–	–	–	·	–[11.4 µM]
COc1ccc(CNc2ccnc(-c3c(C)noc3C)n2)c(OC)c1	25.1µM	–	–	?	·	–[2.29 µM]
COC(=O)c1cccc(Nc2nc3ccccc3nc2C)c1	–	–	–	25µM	·	–
COc1ccc2nc(NC(=O)c3cccc(OCc4c(C)noc4C)c3)sc2c1	?	–	–	–	6	13µM
COc1ccccc1-c1nc(-c2ccc(Br)cc2)no1	–	–	–	–	·	13µM
O=C(Nc1ccc2nc(-c3cccs3)[nH]c2c1)c1cccs1	–	–	–	–	10.2	12.6µM
Cc1noc(C)c1C(=O)N1CCC2(CCCN(c3ncccn3)C2)CC1	–	–	–	–	·	–[11.4 µM]
Nc1ccccc1-c1nc2ccccc2[nH]1	–	–	–	–	·	?
c1ccc(Cn2c(-c3ccco3)nc3nc4ccccc4nc32)cc1	–	7.94µM	–	–	–	–
CN1CCN(c2ncc3nc(-c4cc(F)cc(F)c4)c(=O)n(C)c3n2)CC1	–	–	–	–	·	–[11.4 µM]
Cc1ccc2oc(-c3ccco3)nc2c1	–	–	–	–	·	25.1µM
CCOC(=O)c1snc2c(=O)[nH]cnc12	–	–	–	–	–	–
COC(=O)c1cc(NCc2c(F)cccc2Cl)ccc1N1CCOCC1	16µM	?	–	?	–	–
CCOC(=O)C1CCN(c2nc3cc(OC)ccc3cc2C#N)CC1	–	–	25µM	?	–	–
SMILES	ALOX15 inhib	Tau filament bind	Hsp90 Hop PPI	ERK AVP inh	PK Bst	FLuc inh
CCC1(C)Cc2nc3sc(C(=O)O)c(N)c3cc2CO1 (stereo not given)	?	–	–	–	–	–
CCc1cccc(NC(=O)CS(=O)Cc2nc(-c3ccc(C)cc3)oc2C)c1 (stereo not given)	–	–	–	31.6µM	·	–
O=C(Nc1ccc(CN2CCOCC2)cc1)c1ccc(-c2ccc(Br)cc2)o1	–	–	–	32µM	7.1	–
CCc1cc(/C(Cc2ccc3ccccc3n2)=N\O)c(O)cc1O	?	–	–	–	·	–
CCOC(=O)[C@@H](O)Cc1cnc2ccccc2n1	–[11.4 µM]	5.01µM	–[11 µM]	–[11.5 µM]	·	–[11.4 µM]
Cc1cc(NC(=O)NC(=O)c2ccc(F)cc2F)n[nH]1	–	–	–	–	·	16µM
CCOC(=O)OCC1OC(c2ccccc2)C=CC1Oc1ccc(F)cc1C (stereo not given)	–[11.4 µM]	·	·	–[11.5 µM]	·	·
Cc1ccc(-c2nc3nc4ccccc4nc3n2Cc2ccco2)cc1	?	15.8µM	–	–	–	10µM
Cn1c(C(=O)N2CCCC(C(=O)NCCc3ccccc3)C2)cc2sccc21 (stereo not given)	–	–	–	?	–	–
O=C(Nc1ccc2c(c1)OCCO2)c1ccco1	–	–	–	–	·	10µM
O=C(Nc1ccc2oc(-c3ccccc3F)nc2c1)c1ccc2c(c1)OCCO2	–	–	–	10µM	·	–
N=c1c(C(=O)NCc2ccc(F)cc2)cc2c(=O)n3ccccc3nc2n1CCCN1CCOCC1	–	0.79µM	–	–	–	–
Cc1cc(C)n(-c2ccc(C(=O)NCc3ccc4c(c3)OCO4)cc2)n1	–	–	–	–	–	–
CCNc1nc(NCC)n2c(SCc3ccc(F)cc3)nnc2n1	–	–	–	–	·	–
Cn1cccc1C(=O)N1CCC2(CC1)CN(c1ccccn1)C2	–	–	–	–	·	–[11.4 µM]
CCOC(=O)CCN1C(=O)[C@H]2[C@H]3[C@H](O)[C@H](O)C/C(=N/NC(=O)OCc4ccc(OC)cc4)[C@@H]3CC[C@@H]2C1=O	–[11.4 µM]	·	·	–[11.5 µM]	·	–[11.4 µM]
Cc1cc(C(=O)NC(C)c2ccc3c(c2)OCO3)cs1 (stereo not given)	–	–	–	–	–	–
N[C@H](CS(=O)O)C(=O)O	·	–	–	·	·	–
O=C(COC(=O)c1ccco1)Nc1ccc2c(c1)OCCO2	–	–	–	–	?	10µM
c1ccc2nc3c(nc2c1)[nH]c1ccccc13	–	–	?	–	4.1	16µM
O=C(Nc1ccc2ccccc2c1)c1cccnc1	–	–	–	–	·	12.6µM
O=C(O)C1CCCN1S(=O)(=O)c1cccc2cccnc12 (stereo not given)	–	–	–	·	·	–
CC1CCCN(Cc2nc3c(c(=O)n(C)c(=O)n3C)n2Cc2c(F)cccc2Cl)C1 (stereo not given)	–	–	–	·	·	6.31µM
Cc1nn(-c2nc3ccccc3s2)c(C)c1Oc1ccccc1O	15.8µM	–	–	?	·	?
CCc1ccccc1NC(=O)Cn1nnc(-c2cccs2)n1	–	–	–	–	–	–
Cc1cc2oc3c(c(=O)c2cc1C)C(c1ccc(F)cc1)N(CCCN1CCOCC1)C3=O (stereo not given)	–	20µM	–	·	·	–
CN(C)c1ncc2nc(CCc3ccccc3)c(=O)n(Cc3cccs3)c2n1	?	–	25µM	–	·	–[11.4 µM]
CC1(C)SC2C(NC(=O)Cc3ccccc3)C(=O)N2C1C(=O)O (stereo not given)	–	·	·	–	·	·

Screening data (PubChem)
